Data taken from PubChem BioAssay AID977622 (Broad Institute, 2014).
Screen size: about 1,900 compounds; fewer than 10 were called active. Roughly 39% stayed inconclusive and do not appear here.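 Rule for the calls: active = Green signal of the normal strain falls at least twice as much as red signal of the resistant mutant, with overall culture growth loss under a set limit; inconclusive = no clear call, values can overlap the other calls; inactive = the rest.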 The list is a sample of the results.

Key:
[1] = growth inhibition of wild-type GFP E. coli, dose response, h38 mutant RFP, cherry-pick (AID 977622); details: activity change: E. coli mixed culture, total growth OD600 at 50 uM, at 50 µM
[2] = tested on: E. coli h38 humanized mutant ribosome RFP fluorescence, mixed culture, 24 h; assay: as above; details: h38 mutant RFP at 50 uM; at 50 µM

With O=C(NCc1ccccc1)c1ccc(-c2cn[nH]c2)c2ccoc12 the activity change [1] was -21.8%, the outcome [1] was “inactive” and the activity change [2] was -23.8%.

For CCC(=O)Nc1nc2c(OC)ccc(OC)c2s1, the outcome [1] was “inactive” and the activity change [2] was -14.1%.

In the case of O=C(Nc1cccc(Cl)c1)N1C[C@@H]2[C@H](c3ccccc31)[C@@H](CO)N2C(=O)c1cccnc1, the activity change [1] is reported as 7.11%, the outcome [1] is reported as “inactive” and the activity change [2] is reported as 2.16%.

In the case of c1ccc(SCc2nc3ccccc3s2)nc1, the activity change [1] is reported as -3.53%, the outcome [1] is reported as “inactive” and the activity change [2] is reported as 8.07%.

With Cc1ccc(NS(=O)(=O)c2ccc3c(c2)CCC(=O)N3)cc1C the activity change [1] was -8.95%, the outcome [1] was “inactive” and the activity change [2] was -10.9%.

With O=C(Nc1cccc(F)c1)N1C[C@@H]2[C@H](c3ccccc31)[C@H](CO)N2C(=O)Cc1ccccn1 the activity change [1] was 4.66%, the outcome [1] was “inactive” and the activity change [2] was -3.32%.

With COc1ccc(-c2cc(C(=O)Nc3ccc(C(N)=O)cc3)c3ccccc3n2)cc1OC the activity change [1] was 8%, the outcome [1] was “inactive” and the activity change [2] was -4.25%.

For N#Cc1ccc(-c2ccc(C3[C@H]4CNC[C@@H]3N4S(=O)(=O)c3ccc(-c4ccccc4)cc3)cc2)cc1 (stereo not given in full), the activity change [1] was -54.5%, the outcome [1] was “inactive” and the activity change [2] was 244%.

With Nc1ccc(C(=O)OCCCc2nc3cc4ccccc4cc3[nH]2)cc1 the activity change [1] was 3.79%, the outcome [1] was “inactive” and the activity change [2] was 0.364%.

In the case of O=C(NCc1nc2ccccc2[nH]1)c1ccc(S(=O)(=O)N2CCCC2)cc1, the activity change [1] is reported as -24.9%, the outcome [1] is reported as “inactive” and the activity change [2] is reported as 2.82%.

In the case of CC[n+]1c(C)cc2c(sc3ccccc32)c1C, the activity change [1] is reported as -0.26%, the outcome [1] is reported as “inactive” and the activity change [2] is reported as -7%.

In the case of COc1ccccc1NC(=O)CSc1ncc(CO)n1Cc1ccc(F)cc1, the activity change [1] is reported as -27.8%, the outcome [1] is reported as “inactive” and the activity change [2] is reported as -17.1%.

For CSc1ccc(CN(C)C(=O)C(c2ccccc2)c2ccccc2)cc1, the activity change [1] was -21.9%, the outcome [1] was “inactive” and the activity change [2] was -20.3%.

In the case of O=C(Nc1ccc(C(=O)Nc2ccccc2Cl)cc1)c1cccnc1, the activity change [1] is reported as -26.4%, the outcome [1] is reported as “inactive” and the activity change [2] is reported as -26%.

For COC(=O)c1ccc(CCc2cc(O)c(Br)cc2O)cc1, the activity change [1] was -52.8%, the outcome [1] was “inactive” and the activity change [2] was 27.3%.

For O=C(Nc1ccc(C(=O)c2ccccc2)cc1)c1ccccc1, the activity change [1] was -40.2%, the outcome [1] was “inactive” and the activity change [2] was -22.1%.

For OC[C@H]1[C@H](c2ccc(-c3ccc(F)cc3)cc2)[C@@H]2CN(Cc3ccncc3)CCCCN12, the activity change [1] was -3.55%, the outcome [1] was “inactive” and the activity change [2] was -17.5%.

For O=C(NCCCn1ccnc1)c1sc2cc([N+](=O)[O-])ccc2c1Cl, the activity change [1] was -6%, the outcome [1] was “inactive” and the activity change [2] was -1.75%.

For CCC1(CC)NC(=O)N(CC(=O)N2N=C(c3ccc(Cl)cc3)CC2c2ccco2)C1=O (stereo not given), the activity change [1] was -19.3%, the outcome [1] was “inactive” and the activity change [2] was -38.4%.

With O=C(COc1cccc2c1CCN(Cc1ccccc1F)C2=O)N1CCCCC1 the activity change [1] was -32.1% and the outcome [1] was “inactive”.

With O=C(Nc1cccc(S(=O)(=O)c2cccc(NC(=O)C3CC3)c2)c1)C1CC1 the activity change [1] was -38.1%, the outcome [1] was “inactive” and the activity change [2] was 4.96%.

With O=S(=O)(Cc1ccccc1)N1CCCCN2[C@@H](CO)[C@@H](c3ccc(-c4cccnc4)cc3)[C@@H]2C1 the activity change [1] was -6.81%, the outcome [1] was “inactive” and the activity change [2] was 16.2%.

In the case of Cc1noc(C)c1NC(=O)Nc1ccc2c(c1)C(=O)N([C@@H](C)CO)C[C@@H](C)[C@@H](CN(C)C(=O)Nc1ccc3c(c1)OCO3)OCCCC[C@@H](C)O2, the activity change [1] is reported as -2.53%, the outcome [1] is reported as “inactive” and the activity change [2] is reported as 20.3%.

For Fc1ccc(-c2nc3c(Cl)cc(C(F)(F)F)cn3c2Cc2ccsc2)cc1, the activity change [1] was -5.9%, the outcome [1] was “inactive” and the activity change [2] was 5.92%.
